Results reported in PubChem BioAssay AID2314 (National Center for Advancing Translational Sciences (NCATS), 2010).
Values joined by “and” are separate entries in the source; they are usually repeats but may differ in a detail not shown here. Identical values can stand only once. About 37,000 (12%) of roughly 300,000 compounds were called active. This excerpt belongs to a sample that is enriched for actives. Values without a mark were called inactive. No stated cut-off is given here; in the data, active means max response mostly above about 13% (no sharp cut-off); inactive means mostly below about 14%.

Assay: Cycloheximide Counterscreen for Small Molecule Inhibitors of Shiga Toxin; further: read at 38.3 µM for the half of the compounds with a filed dose; 0% is about no effect
Conditions: cell reporter, cycloheximide protein synthesis inhibition counterscreen; hits give high values

Row | Compound | max response
1 | Cc1cccc(N=Nc2c(O)[nH]c3ccc(F)cc23)c1 | 49% (active)
2 | COc1ccc(CNC(=O)C2CC(c3ccc(C(F)(F)F)cc3)=NO2)cc1 (stereo not drawn) | -0.982%
3 | CCC(C)(C)C1CCC(=NNC(=O)c2ccc(Br)o2)CC1 (stereo not drawn) | 44.3% (active)
4 | COC(=O)c1c(NC(=O)CN(c2ccc(C)c(C)c2)S(C)(=O)=O)sc2c1CCCC2 | -3.45%
5 | Cc1cc(=O)[nH]c(SCC(=O)N2c3ccccc3CC2C)n1 (stereo not drawn) | 1.01%
6 | CSc1c(SCc2ccccc2)cnn(Cc2ccccc2)c1=O | 5.89%
7 | CN(c1ccccc1)S(=O)(=O)c1ccc2[nH]c(=O)[nH]c2c1 | -2.46%
8 | CCn1c(SCC(=O)Nc2ccc3c(c2)OCCO3)nc2c(c1=O)SC(C)C2 (stereo not drawn) | -2.67%
9 | CCn1c2ccccc2c2cc(NC(=O)C/C(C)=N/NC(=O)c3ccccc3N)ccc21 | 39.3% (active)
10 | c1ccc2sc(C3CCCNC3)nc2c1 (stereo not drawn) | 30.8% (active)
11 | Cc1ccc(-c2nc(C)sc2CC(=O)O)cc1 | -1.04%
12 | CCNC(=O)COC(=O)/C=C/c1c(C)nn(Cc2cccc(OC)c2)c1Cl | -1.93%
13 | CC(=O)OCC(NC(=O)C(Cc1ccccc1)NC(=O)OC(C)(C)C)C1OC(n2ccc(=O)[nH]c2=O)C(OC(C)=O)C1OC(C)=O (stereo not drawn) | 10.7%
14 | O=C(c1ccco1)N1CCN(C(=O)c2ccc(COc3ccc(F)cc3)o2)CC1 | -1.31%
15 | O=C(CCC1CCCN(C(=O)Cc2ccc(F)cc2)C1)N1CCN(c2ccccn2)CC1 (stereo not drawn) | -1.12%
16 | O=C(Nc1ccccc1)c1ccc2c(c1)OCCCO2 | 41.3% (active)
17 | CCOC(=O)CNc1nc2ccccc2n2c(C)nnc12 | 7.6%
18 | CC(=O)N1CCN(CC(C)(C)NS(=O)(=O)c2ccc(C)cc2)CC1 | -1.04%
19 | CC(=O)N1CC(C)c2scc(C)[n+]2-c2ccccc21 (stereo not drawn) | -4.21%
20 | Cc1c(C)c2c(OCC(=O)N[C@@H](C(=O)O)c3ccccc3)cc3c(c2oc1=O)CCC(C)(C)O3 | 0.453%
21 | CCc1nn(CCCC(=O)NCc2ccc(C)cc2)c(=O)c2cc3occc3n12 | 9.5%
22 | COc1cccc(NC(=O)N2CCC(NC(=O)C(Cc3cccc(C)c3)NC(C)=O)CC2)c1 (stereo not drawn) | -0.694%
23 | Cn1c(CNC(=O)c2ccco2)nnc1SCC(=O)N1CCN(c2ccccc2)CC1 | -0.554%
24 | CN(C)c1nc(NN)nc(Nc2ccc(F)cc2)n1 | -3.59%
25 | Cc1ccccc1C1CC(c2cccs2)=NN1S(C)(=O)=O (stereo not drawn) | -1.48%

Row | Compound | max response
26 | COc1ccc(CCNS(=O)(=O)c2cn(C)nc2C)cc1 | -0.628%
27 | COCCNC(=O)C1CCN(C(=O)C2CC(=O)N(c3ccc(C)cc3)C2)CC1 (stereo not drawn) | 1.44%
28 | O=S(=O)(Nc1cccc2cccnc12)c1cccc2cccnc12 | -4.18%
29 | CCc1c(C)nc(N)n2c(SCC(=O)NC3CCCCC3)nnc12 | 11.5%
30 | CN1OC(COC(=O)c2ccc(Cl)cc2)CC1c1ccccc1 (stereo not drawn) | 66.4% (active)
31 | COc1ccc2c(c1)c(C(=O)N/N=C/c1cccs1)c(C)n2C | -3.51%
32 | Cc1cccc(C(=O)NC(=S)N(C)C2CCCCC2)c1 | 61% (active)
33 | O=c1c(Cl)c(NC2CC2)cnn1-c1ccccc1 | 31.2% (active)
34 | CCCCOc1ccc(CSC(=N)N)cc1[N+](=O)[O-] | -3.27%
35 | NS(=O)(=O)c1ccc(CCNC(=O)Nc2ccc(Cl)cc2)cc1 | 11%
36 | Cc1ccc(C(=O)NNC(=O)OC(C)(C)C)c(Cl)c1 | 23.3% (active)
37 | CC(C)(C)C(=O)/C(C#N)=C/c1ccc(O)cc1 | 8.63%
38 | Cc1cc(S(=O)(=O)NC2CCCC2)ccc1-n1cnnn1 | -1.68%
39 | O=C(Nc1cccc(Cl)c1)Nc1ccccc1NS(=O)(=O)c1cccs1 | 11% (active)
40 | CC1(C)C2CCC1(C)C(OC(=O)c1ccc(O)cc1)C2 (stereo not drawn) | -2.8%
41 | Cc1ccc(Nc2nc(-c3sc(NC(=O)c4ccccc4)nc3C)cs2)cc1 | 8.35%
42 | O=C1CCC(=O)N(O)CCCCCNC(=O)CCC(=O)N(O)CCCCCNC(=O)CCC(=O)N(O)CCCCCN1 | -3.2%
43 | CC(C)CNC(=S)NNC(=O)c1nn(C)cc1Cl | -2.88%
44 | Cc1ccsc1C(=O)N/N=C/c1ccc([N+](=O)[O-])cc1 | 55% (active)
45 | O=c1cc(C(F)(F)F)[nH]c(=O)n1C1CCCCC1 | 6.49%
46 | Cc1ccc2c(c1)N(CC(=O)NCC1CCCO1)C(=O)CO2 (stereo not drawn) | -1.04%
47 | CN(CCc1ccccn1)C1CCCN(S(=O)(=O)c2ccccc2Cl)C1 (stereo not drawn) | -3.81%
48 | CCOC(=O)C1(CCOc2ccccc2)CCN(Cc2cc(OC)cc(OC)c2)CC1 | -1.48%
49 | CCO[C@H]1OC(C(=O)N2CCCCCCC2)=C[C@@H](c2ccc(C(F)(F)F)cc2)[C@@H]1CCCO | -3.3%
50 | Cc1ccc(C(=O)/C=C/Nc2ccc(S(=O)(=O)Nc3onc(C)c3C)cc2)cc1 | 48.2% (active)

Row | Compound | max response
51 | COc1cccc(-c2nc(S(=O)(=O)c3ccccc3)c(N3CCOCC3)o2)c1 | -1.61%
52 | CCc1ccc(/C=N/NC(=O)c2nnn(-c3nonc3N)c2CN2CCc3ccccc32)cc1 | 1.36%
53 | CCc1ccc(S(=O)(=O)N/N=C\c2ccc([N+](=O)[O-])o2)cc1 | 5.73%
54 | COc1cccc(CNC(=O)Cc2csc(Nc3nc(=S)[nH]c4ccccc34)n2)c1 | 10.3%
55 | CCCc1cc(C(=O)Nc2ccc(C(=O)OC)cc2)cs1 | 18.2% (active)
56 | CCCc1ccc(OCCNC(=O)c2ccco2)cc1 | 37.4% (active)
57 | COc1ccc(S(=O)(=O)N2CCC(C(=O)N3CCCC3)CC2)cc1C | -13.9%
58 | CCN(CC(=O)Nc1ccc2c(c1)OCCO2)Cc1cc(=O)oc2cc(C)c(C)cc12 | 11.2% (active)
59 | O=C(CN1CCCCCC1)Nc1ccc(Br)cc1[N+](=O)[O-] | -2.43%
60 | Cc1ccc(C(c2nnnn2CS(=O)(=O)c2ccc(C)cc2)N2CCC(C)CC2)cc1 (stereo not drawn) | 1.26%
61 | O=[N+]([O-])c1cnc2ccc3ccccc3c2c1 | 8.23%
62 | Cc1nn(C)cc1C(=O)NNC(=S)Nc1ccc(Cl)cc1 | -3.2%
63 | Cc1ccc2c(c1)c1ncn(CCC3=CCCCC3)c(=O)c1n2C | -3.65%
64 | CCOC(=O)Cc1ncccc1C(=O)Nc1ccc(OC)cc1 | -1.69%
65 | O=C(c1cccc(S(=O)(=O)Nc2ccccc2Cl)c1)N1CCN(C(=O)c2ccco2)CC1 | -0.249%
66 | CCCn1nc(NC(=O)C(C)C)c2cc3cc(OC)ccc3nc21 | 17%
67 | Nc1ccc(C(=O)NCc2ccccc2)cc1 | -1.11%
68 | O=C(CNC(=O)c1ccc(Br)o1)Nc1ccccc1 | -2.14%
69 | COc1cc(OC)c(OC)cc1/C=N/Nc1ncnc2c1[nH]c1ccc(C)cc12 | -3.15%
70 | CSc1ccc(/C=N/NC(=O)c2cccc(Cl)c2)cc1 | 96.6% (active)
71 | CCCNC(=O)CCc1c(C)nc2c(c(C)nn2-c2ccc(C)cc2)c1C | -2.97%
72 | c1ccc(-c2cc3c(NCC4COc5ccccc5O4)ncnc3s2)cc1 (stereo not drawn) | 9.76%
73 | O=C(O)Cc1csc(-c2cccc(Oc3ccccc3)c2)n1 | -1.21% and 2.4%
74 | COc1ccc(C)cc1Nc1nc(-c2c(C)[nH]c3ccccc23)cs1 | 11.4%
75 | COc1cc(SC#N)ccc1N=Cc1c(C)[nH]n(-c2ccc(C)cc2)c1=O | -1.77%

Row | Compound | max response
76 | Cc1cccc(NC(=O)/C=C/c2ccc3c(c2)OCO3)n1 | 64.4% (active)
77 | O=C(N/N=C/c1ccc(O)c(O)c1)C1c2ccccc2Oc2ccccc21 | -0.597%
78 | Cc1ccccc1OCCOc1ccc([N+](=O)[O-])cc1/C=N/n1cnnc1 | -2.75%
79 | COc1cc2c(C(=O)N3CCN(C)CC3)c(CSc3ccccc3)n(C)c2cc1Br | -3.14%
80 | CC(Sc1nnc(CNC(=O)c2ccccc2F)n1C)C(=O)Nc1nccs1 (stereo not drawn) | -1.64%
81 | CCN(CC(=O)NCc1cccs1)C(=O)c1cccc(S(=O)(=O)Nc2ccccc2OC)c1 | -1.21%
82 | Oc1oc(-c2ccccc2Br)nc1/C=N/c1ccccn1 | 34.5% (active)
83 | COc1ccc(C(=O)O/N=C(\N)Cc2ccc(Cl)cc2Cl)cc1OC | 4.82%
84 | O=C(NCc1ccco1)C1CCCN1S(=O)(=O)c1ccccc1C(F)(F)F (stereo not drawn) | -2.95%
85 | COC(=O)CCCCCN1C(=O)NC(c2ccc(-c3ccccc3)cc2)C(C(=O)OCc2ccccc2)=C1C (stereo not drawn) | -3.62%
86 | Cn1c(=O)[nH]c(=O)c2c1nc(N1CCN(C(c3ccccc3)c3ccccc3)CC1)n2CCO | -4.67%
87 | O=C(NCc1ccccc1Cl)C1CCN(c2ncnc3c2nc2n3CCCCC2)CC1 | 17%
88 | O=C(OCC(=O)N1CCN(C(=O)c2ccco2)CC1)c1ccccc1Cc1ccccc1 | 34.9%
89 | Cc1ccccc1CN1C[C@@H]2C[C@@H](c3cn(C)nc3-c3ccccc3)N3CCC[C@@]23C1=O | -1.2%
90 | CC(=O)Nc1ccc(C(=O)CSc2nc3ccc(C)cc3[nH]2)cc1 | 19.9% (active)
91 | Cc1nc(-c2ccc(Cl)cc2)sc1C1(C)CC(c2ccccc2F)=NO1 (stereo not drawn) | 20.7% (active)
92 | O=C(c1ccc(F)cc1)N1CCCC(c2nc(-c3cccs3)no2)C1 (stereo not drawn) | 20.3%
93 | c1ccc2c(c1)CSc1sccc1C2=C1CCNCC1 | -3.55%
94 | Cc1ccc(S(=O)(=O)N2CCC(=O)N([C@H](COCc3ccccc3)Cc3ccccc3)CC2)cc1 | 7.08%
95 | CCOC(=O)[C@@H]1[C@H]2COc3cc(OC)ccc3[C@@H]2N2C(=O)N(c3cccc(C)c3)C(=O)[C@@]12C | -1.45%
96 | C=CCN(c1ccc(C(N)=O)cc1)S(C)(=O)=O | -1.24%
97 | CCN(CC)S(=O)(=O)c1ccc(N(C)Cc2cccc(OC)c2OC)nc1 | 10.4%
98 | CCN(C(=O)Cc1nc(N)n[nH]1)C1(C(=O)Nc2ccccc2)CCCCC1 | -6.07%
